From PubChem
Sampled rows, rich in hits. Any-hit rate of the full collection: about 6.5%.
LASV entry inh = qHTS for Inhibitors of binding or entry into cells for Lassa Virus | Lassa virus pseudotype entry inhibition, cell reporter | Potency, µM (top dose mostly 37.9 µM), most hits filed as inhibitors | actives 1.2% (n = 300,000); calls by dose curve; tested in HEK293 cells; also: nearly all actives have a fitted effect of over 50% in size
MARV entry inh = qHTS for inhibitors of binding or entry into cells for Marburg Virus; Marburg virus pseudotyped entry inhibition, cell reporter; actives 1.8% (n = 300,000); Potency, µM (titrated, usually from 37.8 µM), actives largely listed as inhibitors; calls by dose curve; tested in HEK293 cells
VACV mCherry inh = qHTS for Stage-Specific Inhibitors of Vaccinia Orthopoxvirus: mCherry Reporter Primary qHTS | Potency, µM (top dose mostly 36.5 µM), hits mostly inhibitors | AID 720579, 2013 | actives 0.63% (n = 310,000) | Vaccinia virus mCherry reporter infection, fluorescence; calls by dose curve; tested in A549 cells; also: nearly all actives have a fitted effect of over 35% in size
Vaccinia Venus = qHTS for Stage-Specific Inhibitors of Vaccinia Orthopoxvirus: Venus Reporter Primary qHTS. actives 0.46% (n = 330,000). Vaccinia virus Venus reporter expression, fluorescence. Potency, µM (series often up to 36.5 µM), actives largely listed as inhibitors; calls by dose curve; tested in A549 cells; also: nearly all actives have a fitted effect of over 30% in size
FMDV antiviral = High Throughput Screening for Foot and Mouth Disease Virus Antivirals | actives 1.2% (n = 410,000) | FMDV antiviral cell-based qHTS | Potency, µM (titrated, usually from 57.9 µM), most hits filed as inhibitors | AID 1159524, 2015; calls by dose curve; tested in HEK293T cells; also: read-out not given here; nearly all actives have a fitted effect of over 45% in size
HCMV inh = qHTS Assay for inhibitors of the human cytomegalovirus (HCMV). activity change, negative = inhibition, % at 57.5 µM. actives 4.5% (n = 410,000). HFF cells, HCMV-luciferase reporter, 72 h; hits give low values; in the data active = activity change below about -60%; inconclusive = no clear call, values can overlap the other calls; inactive = above about -39%
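Two-dose cell screen: HFF monolayers treated with compounds and infected with luciferase-expressing HCMV at 1 PFU/cell, 72 h at 37C, then lysed for luciferase measurement.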
Numbers stand for hits; - = inactive; ? = inconclusive; . = not tested or not shown; + = active, no number.

SMILES	LASV entry inh	MARV entry inh	VACV mCherry inh	Vaccinia Venus	FMDV antiviral	HCMV inh
CN1C(=O)C(C)(C(Nc2ccccc2)c2ccccc2)c2ccccc21 (stereo unspecified)	.	.	.	.	.	-
CC(=O)Nc1ccc(S(=O)(=O)N(c2cccnc2)S(=O)(=O)c2ccc(NC(C)=O)cc2)cc1	0.82µM	?	.	.	-	-
CC(=O)NC(c1cccs1)c1cc(F)c2cccnc2c1O (stereo unspecified)	.	.	.	.	-	-100.2
O=C(COC(=O)C1CC1)Nc1ccc2c(c1)OCO2	-	?	-	-	-	-98
CCC(O)c1nc2ccccc2n1Cc1cc(C)ccc1C (stereo unspecified)	?	-	-	-	-	?
C/C(=C1/C=Nc2ccccc21)c1ccc(N(C)C)cc1	.	.	-	-	.	.
CC(C)Cn1c(SCC(=O)N2CCN(S(=O)(=O)c3ccccc3)CC2)nc2ccccc21	-	?	-	-	.	-68
CCOc1ccccc1C(=O)N1CCN(c2cccc(Cl)c2)CC1	?	?	?	?	-	-85.1
O=C(Nc1ccccc1)c1cccc(-c2nnc(-c3ccccc3)o2)c1	-	-	.	-	-	-
Cc1ccc2nc(-c3ccc(Cl)c(NC(=O)c4ccc5c(c4)OCCO5)c3)oc2c1	?	?	-	-	-	-
COc1ccc(N2CCN(C(=O)c3ccc4c(c3)NC(=O)C(CSCc3ccccc3F)N4)CC2)cc1 (stereo unspecified)	.	.	-	-	-	-
CC[C@]12c3[nH]c4ccc(Cl)cc4c3CCN1C(=O)[C@@H](CC(=O)NCc1cccc(C(F)(F)F)c1)C[C@@H]2C(=O)N1CCN(C(=O)c2ccco2)CC1	.	-	-	-	?	-99.9
CCOC(=O)C1CCN(C(c2ccc(OCC)cc2)c2c(O)cc(C)n(CCOC)c2=O)CC1 (stereo unspecified)	-	.	-	-	-	-
Cc1oc(-c2ccccc2NC(=O)c2cccnc2)nc1CNC(=O)c1ccc(N(C)C)cc1	.	.	-	-	-	.
C=CCSC(=C(C#N)C#N)c1cc2c([nH]1)CCCC2	11µM	?	.	-	11µM	-
Cc1ccc(CNC(=O)CN2c3cccc4cccc(c34)S2(=O)=O)cc1	.	.	.	.	-	-
Cn1c(=O)c(=O)n(C)c2cc(N3CCCC3)c(NS(=O)(=O)c3ccc(F)cc3)cc21	-	?	-	-	-	-
COC(=O)[C@H](CC(C)C)N(Cc1ccccc1)S(=O)(=O)N(Cc1ccccc1)[C@@H](CC(C)C)C(=O)OC	.	.	-	-	?	-69
COc1ccc(OC)c2c1C(=O)c1ccccc1C2=O	-	-	-	-	-	-
O=C(NC1CCCc2c1cnn2-c1ccc(F)cc1F)c1ccccc1N1CCOCC1 (stereo unspecified)	-	?	-	-	-	-75
CN1CCN(/N=C/c2ccc(N(c3ccccc3)c3ccccc3)cc2)CC1	0.63µM	1.3µM	-	-	?	-
CC(C)(C)OC(=O)C[C@H]1C/C=C\C[C@@H](CC(=O)NCCO)C(=O)N[C@H](Cc2ccccc2)COC1=O	.	.	-	-	-	-61
CC(C)C[C@@H]1COc2cc(NC3CC3)ccc2S(=O)(=O)N1	.	?	.	.	.	-
CC(C)OC(=O)CC(=O)CSc1nc(-c2ccc(F)cc2)cc(-c2ccccc2)c1C#N	?	?	-	-	-	-62
Cc1ccc2c(c1)-c1c(cnn1CC(=O)Nc1ccccc1N1CCN(C)CC1)CO2	?	9.2µM	-	-	-	?
SMILES	LASV entry inh	MARV entry inh	VACV mCherry inh	Vaccinia Venus	FMDV antiviral	HCMV inh
Cc1ccc2nc(N(CCCN(C)C)C(=O)c3sc4ccccc4c3Cl)sc2c1	?	-	-	-	17.8µM	-77.8
CCO[C@H]1OC(C(=O)N2CCN(Cc3ccccc3)CC2)=C[C@@H](c2coc3ccccc3c2=O)[C@@H]1CCCO	.	.	-	-	-	-
COCc1cc(=O)[nH]c(Nc2nc3ccccc3o2)n1	?	?	-	-	-	-
CCC(C)C(=O)Nc1nc(C)c(-c2csc(Nc3ccc(Cl)cc3)n2)s1 (stereo unspecified)	.	.	?	?	-	-90
CC(C)(C)c1ccccc1OCCOCCN1CCCCCC1	-	?	-	-	-	?
Cc1cccc2cc(CN(Cc3cccs3)Cc3nnnn3Cc3ccccc3)c(=O)[nH]c12	?	16µM	-	?	.	?
Cc1ccc(S(=O)(=O)CCSc2n[nH]c(=O)n2-c2ccccc2)cc1	-	-	2µM	2µM	-	?
CC(=O)c1ccc(NC(=O)C(Cc2ccccc2)NS(=O)(=O)c2ccc3c(c2)CCC(=O)N3)cc1 (stereo unspecified)	-	-	-	-	-	-
COC(=O)/C=C1\N/C(=N\c2nc(C)cc(C)n2)N(c2ccc(Cl)cc2)C1=O	-	-	?	-	-	-
CC(=O)N1CCc2cc(Br)cc(S(=O)(=O)NCCc3cccc(C)c3)c21	-	.	-	-	-	-
CCCNC(=O)N1C2=NC(C(=O)OC)=C(C(=O)OC)[C@@H]3N(C)c4ccccc4[C@]23C[C@H]1C(=O)OC	.	-	.	.	.	.
Cc1nc(C)c(C(=O)Nc2ccc(Oc3ccccc3)cc2)o1	?	-	-	-	-	-89
Cc1ccc(N(CC(=O)NCCc2ccccc2)S(=O)(=O)c2c(C)noc2C)cc1	?	?	-	-	.	-
Cc1ccccc1OCCn1cc(/C(N)=N/O)c2ccccc21	-	?	?	?	28.2µM	-
OCCN1C2=NCCCN2c2ccccc21	-	?	-	-	-	-
CCc1ccc(C(=O)NNc2ccccc2F)cc1	?	4.5µM	?	-	-	?
CCN(CC)S(=O)(=O)c1cc(NC(=O)Cc2ccc(S(=O)(=O)N3CCOCC3)s2)ccc1Cl	.	.	.	.	32µM	-99
Cc1ccc(NC(=O)CCN2CCN(C/C=C/c3ccccc3)CC2)cc1	-	8.9µM	.	?	?	-
Cn1ccc2cc(S(=O)(=O)N3CCCN(C(=O)Nc4ccccc4Br)CC3)ccc21	-	.	-	-	-	-
CCCOc1ncnc2c1[nH]c1ccc(OC)cc12	.	.	.	.	-	-
Cc1ccc[n+](C(C)C(=O)c2ccc(-c3ccccc3)cc2)c1 (stereo unspecified)	?	?	-	-	-	-98
O=C(Nc1cccc(Cl)c1)c1ccc2c(c1)OCCO2	?	?	-	-	?	-
CC1=Nc2ccccc2/C1=C/c1c(O)[nH]c(=O)[nH]c1=O	.	.	.	.	-	-
O=C(Nc1ccc(NC(=O)c2cccs2)cc1)c1cccs1	-	?	-	-	-	-
O=C(Cc1ccccn1)c1ccc(Cl)cc1	.	.	-	-	-	-68.3
Cc1ccc(C(C2=C(O)CC(C)(C)CC2=O)C2C(=O)CC(C)(C)CC2=O)s1 (stereo unspecified)	?	-	.	.	?	-
C#CCN1C(=O)[C@]2(OCCC=C[C@@H]2C)c2cc(OC)ccc21	.	-	.	.	.	.
CNc1cc(Cl)c2nonc2c1[N+](=O)[O-]	?	?	-	?	13µM	-99
Cc1cccc(CC(=O)N[C@@H](Cc2ccccc2)C(O)c2nc3ccccc3[nH]2)c1 (stereo partly specified)	.	.	.	.	.	-
CCOc1ccc(C(=O)Nc2ccc3nc(N(CC)CC)cc(C)c3c2)cc1	-	-	-	-	31.6µM	-86.1
